Hits are enriched below; roughly 2.4% of the tested compounds scored in any of these assays.
Cruzain inh noDet – blocks cruzain activity in detergent-free assay; purified cruzain, Z-FR-AMC fluorescence, no detergent; Potency, µM, hits mostly inhibitors; 2.3% of 200,000 active; also: nearly all actives have a fitted effect of over 40% in size
Target sequence (P25779 123-467 limits assumed): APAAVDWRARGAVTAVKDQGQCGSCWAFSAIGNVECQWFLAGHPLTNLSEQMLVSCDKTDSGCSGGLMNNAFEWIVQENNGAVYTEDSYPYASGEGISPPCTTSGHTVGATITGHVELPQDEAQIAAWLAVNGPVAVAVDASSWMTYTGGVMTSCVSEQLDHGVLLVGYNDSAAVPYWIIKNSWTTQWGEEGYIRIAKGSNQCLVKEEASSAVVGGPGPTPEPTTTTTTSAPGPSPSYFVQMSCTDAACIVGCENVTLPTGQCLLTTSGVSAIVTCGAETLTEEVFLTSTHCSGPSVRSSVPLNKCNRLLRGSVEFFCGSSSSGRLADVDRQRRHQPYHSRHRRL
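Purified cruzain at 1.5 nM, pre-incubated 15 min with compound at room temperature in 100 mM sodium acetate pH 5.5, 5 mM DTT, 0.00005% Triton X-100. Reaction started with 2 uM Z-FR-AMC; AMC fluorescence increase over 60 s gives rate.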
Cruzain inh Det – blocks cruzain activity in presence of Triton detergent. P25779. purified cruzain, Z-FR-AMC fluorescence, 0.01% Triton. Potency, µM, actives largely listed as inhibitors. 0.43% of 200,000 active. AID 1478; also: nearly all actives have a fitted effect of over 40% in size
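Steps: dispense cruzain (1.5 nM final) in acetate buffer pH 5.5 with DTT and 0.01% Triton X-100; pin-transfer compounds; incubate 15 min RT; add Z-FR-AMC (2 uM final); read fluorescence every 30 s, using the 60 s intensity change.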
Hits are given with their value; 0 = inactive; ? = inconclusive; ! = not confirmed by another sample. Calls follow the shape of the dose curve; as a rule, active = well fitted curve in the direction sought with a large enough effect; inconclusive = small, poorly fitted or top-dose-only effect, or another doubt; inactive = no such curve, though single readings can be large; an effect the other way counts as inactive or inconclusive.

SMILES	Cruzain inh noDet	Cruzain inh Det
C(=N\Nc1nc(-c2ccccc2)cs1)/c1cccnc1	0	0
COc1ccccc1NS(=O)(=O)c1cc([N+](=O)[O-])ccc1N/N=C/c1c(C)[nH]c2ccccc12	7.9µM	0
Cn1c(=O)n(Cc2ccccc2)c(=O)c2c1nc1n2CCN1c1ccccc1	0	0
O=C1c2ccccc2C(Nc2ccc3c(c2)OCO3)N1Cc1ccc2c(c1)OCO2 (stereo not given)	25µM	0
CC(Oc1ccccc1)C(=O)N1CCN(Cc2cc(=O)n3nc(-c4ccccc4Cl)sc3n2)CC1 (stereo not given)	0	0
N#Cc1c(NCCN)nc(-c2ccco2)c2c1CCCC2	25µM	0
CCCNC(=O)c1ccc2c(c1)N=C(CCC)c1ccccc1S2	0	0
COc1cccc(NC(=O)CSc2nnc(COc3ccc4c(c3)CCCC4)o2)c1	0	0
CCOc1ccccc1CNC(=O)CCc1cn(Cc2ccc(Cl)cc2)c2ccccc12	0	0
CCCOc1ccc(-c2nc(SCC(=O)c3ccc(Cl)cc3)n[nH]2)cc1	10µM	0
CCCc1nn2c(=O)cc(COC(=O)c3ccc4c(c3)OCO4)nc2s1	0	0
Nc1c(C(=O)NCCCc2ccccc2)c2nc3ccccc3nc2n1Cc1cccs1	6.3µM	0
N#Cc1cc2ccccc2nc1SCC(=O)Nc1ccc(S(=O)(=O)N2CCCC2)cc1	?	0
Cc1nnc(SCC(=O)Nc2ccc(S(=O)(=O)N3CCCC3)cc2)n1N	0	0
O=C(CSc1nnc(COc2cccc3ccccc23)o1)N1c2ccccc2CCc2ccccc21	13µM	0
Cc1ccccc1OCCC(=O)NCCc1ccc(S(N)(=O)=O)cc1	0	0
CC1(C)Cc2c(C#N)c(SCC(=O)c3ccccc3)nc(N3CCOCC3)c2CO1	?	0
Cc1cnc(Nc2nc3ccccc3o2)nc1C(=O)Nc1cccc(C(F)(F)F)c1	0	0
CCOc1ccccc1C(=O)NCC(=O)OCC(=O)NCCc1ccc(S(N)(=O)=O)cc1	16µM	25µM
CC(C)(C)C(=O)Nc1nc2c(s1)COc1ccccc1-2	0	0
O=c1oc2c(CN3CCOCC3)c(O)ccc2cc1-c1ccc(Cl)cc1	?	0
Cc1cc(C)c(OCC(=O)N/N=C/c2ccc3c(c2)OCO3)c(C)c1	20µM	0
COc1ccccc1OCCn1c(NC(=O)c2ccccc2Cl)nc2ccccc21	20µM	0
COC(=O)c1ccccc1NC(=O)CSc1nc(-c2ccccc2)cc(C(F)(F)F)n1	0	0
CC1=C(C(=O)Nc2ccccc2C)C(c2cccnc2)n2nc(SCc3ccccc3F)nc2N1 (stereo not given)	0	0
SMILES	Cruzain inh noDet	Cruzain inh Det
C/C(=N\NC(=O)C(=O)Nc1cccc(C(F)(F)F)c1)c1ccc(Cl)s1	16µM	0
O=C(CN1N=C(c2ccc(Cl)cc2)CCC1=O)NCc1ccc(F)cc1	0	0
CCCN(C(=O)c1cn(C)c(=O)c2cc(OC)c(OC)cc12)c1ccc(CC)cc1	?	0
O=C(O)CCNc1ccccc1C(=O)O	0	0
COc1ccc(NC(=O)c2cn(-c3ccccc3)nc2-c2ccc(C)cc2)cc1	0	0
O=C1c2ccccc2C(Nc2cccnc2)N1Cc1ccc2c(c1)OCO2 (stereo not given)	0	0
O=C(/C=C/c1cccs1)N1CCN(c2ccccc2F)CC1	0	0
Oc1cccc(-c2nc3ncccn3c2Nc2cccc(C(F)(F)F)c2)c1	0	0
c1ccc(-c2noc(-c3ccccc3-c3ccccc3)n2)cc1	0	0
CCc1nn(CC(=O)NCCCOC)c(=O)c2cc3ccccc3n12	0	0
O=C1NCCCc2c1oc1cc(Br)c(O)c(Br)c21	0	0
CNc1oc(-c2ccc(Cl)cc2)nc1P(=O)(c1ccccc1)c1ccccc1	?	13µM
O=C1C(=Cc2ccco2)C(=O)c2ccccc21	0	0
Cc1ccc(C)c(NC(=O)CSc2nnc([C@@H](N)Cc3c[nH]c4ccccc34)o2)c1	25.1µM	?
Cc1cc(/C=C(\C#N)C(=O)NCCc2c[nH]c3ccccc23)c(C)n1C	0	0
Cc1ccc(-c2cc(C(F)(F)F)n3ncc(-c4ccc(Cl)cc4)c3n2)cc1	0	0
CCc1ccc(NC(=O)C(C)OC(=O)c2ccc(NS(=O)(=O)c3ccc(C)c([N+](=O)[O-])c3)cc2)cc1 (stereo not given)	16µM	0
CCN1C(=O)c2ccccc2Sc2ccc(NC(=O)Nc3ccc(Br)c(C)c3)cc21	7.9µM	0
CCN(CC)Cc1c(O)ccc2c(C)c(CC(=O)OC)c(=O)oc12	?	25µM
COc1ccc(C2c3cc(OC)c(OC)cc3CC(=O)N2c2cccc(C#N)c2)cc1 (stereo not given)	?	0
CCCCC[C@H](O)/C=C/[C@@H]1[C@@H](C/C=C\CCCC(=O)OC)[C@@H](O)C[C@H]1O	?	25µM
O=C1C2[C@@H](c3ccccc3)N[C@@H](c3ccccc3)C1[C@H](c1ccccc1)N[C@H]2c1ccccc1	0	0
COc1ccc(C2C(C#N)=C(N)N(c3cccnc3)C3=C2C(=O)CCC3)cc1Cn1cc([N+](=O)[O-])cn1 (stereo not given)	0	0
CCOC(=O)c1ccc(NC(=O)Nc2cc(C)on2)cc1	16µM	0
Cn1cc(Cl)c(C(=O)OCC(=O)Nc2nc(-c3ccc(Br)cc3)cs2)n1	32µM	0
SMILES	Cruzain inh noDet	Cruzain inh Det
CCN(CC)S(=O)(=O)c1ccc(NC(=O)c2nn(C)c3c2CSc2ccccc2-3)cc1	0	0
O=C(Nc1ccc(O)c(-c2nc3ccccc3o2)c1)c1ccco1	0	0
O=C(c1ccc(Br)cc1)N1CCC(c2nc3ccccc3s2)CC1	0	0
CCOc1ccc2nc(NC3=NCN(Cc4ccco4)CN3)nc(C)c2c1	0	0
N[C@H]1[C@@H](C(=O)O)[C@H]2C=C[C@H]1C2	0	0
CCOC(=O)CNC(=O)O[C@H]1C(=O)c2cc(OC)ccc2O[C@@H]1c1ccc(OC)c(Br)c1	13µM	0
COc1ccc(NC(=O)CSc2ccc3nc(-c4ccccc4)cn3n2)c(OC)c1	0	0
COc1ccc(-c2nc(SCC(=O)Nc3ccc4c(c3)OCO4)c(-c3ccccc3)[nH]2)cc1	?	0
O=C(CCn1cnc2ccccc2c1=O)Nc1nc(-c2ccc(Br)cc2)cs1	25µM	0
CN(C)c1ccc(Nc2ncnc3sc4c(c23)CCCC4)cc1	0	0
CC(C)C(=O)c1cc2c(cc1NC(=O)Nc1cccc3ccccc13)OCCO2	0	0
Cc1ccc(-c2csc(NC(=O)COc3ccc(N(C)S(=O)(=O)c4ccc(C)cc4)cc3)n2)cc1	6.3µM	0
O=C(Nc1ccc2nn(-c3ccccc3)nc2c1)c1ccc(-c2cccc(Cl)c2)o1	0	0

Compound activity: PubChem, National Center for Advancing Translational Sciences (NCATS)
